# Source: PubChem BioAssay (NCI)
# The panel holds about 83,000 compounds, 20% with a hit somewhere; the sample as a whole holds those more often.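 Interpretation: 100, growth as untreated; towards 0, rising growth inhibition; 0, no net growth; 0 to -100, cell death. Compounds scoring below 10 were considered active.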 Activity calls are given as the source filed them.
# Tested on: SW-620 colon
# Assay: NCI-60 one-dose screen, 48 h (100 = growth as untreated, 0 = no growth, -100 = all killed)
# Conditions: 10 µM unless noted
row,SMILES,growth
1,Cc1cc(N2CCCCC2)nc(N(CCNc2ccnc3cc(Cl)ccc23)Cc2ccccn2)n1,45.7% (inactive)
2,CCN(CC)c1ccc(Nc2ccc(CC(=O)c3ccccc3)cc2)cc1,89.9% (inactive)
3,COc1ccc(/C=C2\C=C(c3ccccc3)N(CCc3ccccc3)C2=O)cc1OC,56% (inactive)
4,CCn1nc(C#Cc2c(C)ccc3c(Nc4ccc(Cl)cc4)nccc23)c2c(N)ncnc21,25% (inactive)
5,Cc1ccc(S(=O)(=O)Nc2sccc2-c2nc(-c3ccccc3)no2)cc1,97% (inactive)
6,CCCCCOC(=O)c1cccc(NC(=O)CN(CC)CC)c1,105% (inactive)
7,COc1cc2oc(-c3cccc(C(=O)Nc4ccc(C#N)cc4)c3)cc(=O)c2c(O)c1OC,78% (inactive)
8,COc1ccc(-n2ncn(CCCCCCn3cnn(-c4ccc(OC)cc4)c3=O)c2=O)cc1,95.2% (inactive)
9,COc1ccc(C2CC(c3ccccc3)=NN2c2nc(C)c(C(C)=O)s2)cc1 (stereo not given),96.1% (inactive)
10,CC(C)(C)CC(C)(C)Nc1c(-c2ccc(-c3ccccc3)cc2)nc2cnccn12,97.1% (inactive)
11,N#Cc1cccc(-c2nc3ccccn3c2NCCN2CCOCC2)c1,95.5% (inactive)
12,C=C1C(=O)O[C@H]2[C@H]1CC/C(COC(=O)/C=C/C(=O)NCc1ccc(Cn3c(=O)sn(-c4ccccc4)c3=O)cc1)=C\CC[C@@]1(C)O[C@@H]21,-64.5% (active)
13,CCC(C)NCc1ccccc1 (stereo not given),101% (inactive)
14,CC(C)n1nc(C#Cc2cccc3cc(-c4cccc(C(F)(F)F)c4)ncc23)c2c(N)ncnc21,71.8% (inactive)
15,CCNCCNc1cc(-c2ccc(C#N)cc2)c(C#N)c2nc3ccccc3n12,-30.2% (active)
16,CC[C@@H](C[C@H](CCO)c1ccccc1)c1cc2ccccc2o1,89.6% (inactive)
17,CCN(CCO)CC(=O)c1cc(Cl)cc(Cl)c1Cl,102% (inactive)
18,C=C1C(=O)O[C@H]2[C@H]1CC/C(Cn1cc(CNCCc3c[nH]c4ccc(Cl)cc34)nn1)=C\CC[C@@]1(C)O[C@@H]21,2.69% (active)
19,C=C1c2c(C)nn(-c3ccc(N)cc3)c2N(C)C23CC1C1(C)c4c(C)nn(-c5ccc(N)cc5)c4N(C)C(C)(CC12)C3 (stereo not given),77.1% (inactive)
20,COc1ccc(Nc2ncc(Br)c(NCCCNC(=O)C3CCC3)n2)cc1,29.1% (inactive)
21,CC(C)n1nc(C#Cc2cccc(NC(=O)c3cccc(C(F)(F)F)c3)c2)c2c(N)ncnc21,1.28% (active)
22,COC(=O)c1ccc2oc(NC(=O)c3ccc(N4CCOCC4)c([N+](=O)[O-])c3)nc2c1,100% (inactive)
23,COc1cc2oc(-c3cccc(C(=O)Nc4ccc(C)cc4)c3)cc(=O)c2c(OC)c1OC,59.5% (inactive)
24,COc1ccc(/C=C(\C#N)n2nnc3cc(F)c(F)cc32)c(OC)c1OC,62% (inactive)
25,C=C(CNCCc1ccc(O)cc1)[C@@H]1CC[C@]2(COC3CCCCO3)CC[C@]3(C)[C@H](CC[C@@H]4[C@@]5(C)CCC(NCCO)C(C)(C)[C@@H]5CC[C@]43C)[C@@H]12 (stereo not given in full),-76.2% (active)
26,C[C@@H]1CC[C@@H]2[C@@H]1[C@H](OC(=O)c1ccc3ccccc3c1)[C@]1(C3CCCCC3)C[C@@H](OC(=O)CO)[C@@]2(C)O1,65.1% (inactive)

# Tested on: MCF7 breast
# Assay: as above
# Conditions: 10 µM unless noted
row,SMILES,growth
1,Clc1cnc(Nc2ccc(OCCN3CCCC3)cc2)nc1NCc1ccco1,-0.965% (active)
2,COc1ccc(Oc2nc(Nc3ccc(N4CCCCC4)nc3)ncc2NC(=O)c2cc(OC)cc(OC)c2)cc1,9.76% (active)
3,CCCn1nc(-c2ccccc2)c2c(-c3ccccc3)onc2c1=O,40.9% (inactive)
4,COc1ccc(/C(C)=C(\c2ccc(Cl)cc2)c2ccc(OCCCN(C)C)cc2)cc1F,13% (inactive)
5,CCN(CC)N=Nc1nn(C(=O)Nc2ccc(Cc3ccccc3)cc2)c2ccc(Cl)cc12,40.4% (inactive)
6,C=C1C(=O)O[C@H]2[C@H]1CC/C(COC(=O)NCc1ccc(Cn3c(=O)sn(CCCCl)c3=O)cc1)=C\CC[C@@]1(C)O[C@@H]21,5.59% (active)
7,NC(=S)N/N=C/C(=O)O,11.7% (inactive)
8,C=C(C)[C@@H]1CC[C@]2(CNCCO)CC[C@]3(C)[C@H](CC[C@@H]4[C@@]5(C)CCC(N)[C@@](C)(CO)[C@@H]5CC[C@]43C)[C@@H]12 (stereo not given in full),-54.2% (active)
9,Clc1ccc2c(NCCCN3CCN(c4nc(-n5ccnc5)nc5ccccc45)CC3)ccnc2c1,-29.3% (active)
10,O=C1C(Cl)C(c2ccccc2Cl)N1n1cnnc1 (stereo not given),97.4% (inactive)
11,COC(=O)c1ccc(CSc2nnc(-c3ccncc3)o2)cc1,96.6% (inactive)
12,C#CC[C@H](N)C(=O)O,91.7% [20 µM] (inactive)
13,CN1CCN(C(=O)[C@]23CCC(C)(C)C[C@@H]2C2=CC[C@@H]4[C@@]5(C)Cc6c([nH]c7ccccc67)C(C)(C)[C@@H]5CC[C@@]4(C)[C@]2(C)CC3)CC1,69.9% (inactive)
14,Cc1cc(N2CCCCC2)nc(N(CCNc2ccnc3cc(Cl)ccc23)Cc2ccccn2)n1,26.2% (inactive)
15,CCN(CC)c1ccc(Nc2ccc(CC(=O)c3ccccc3)cc2)cc1,83.6% (inactive)
16,COc1ccc(/C=C2\C=C(c3ccccc3)N(CCc3ccccc3)C2=O)cc1OC,34.4% (inactive)
17,CCn1nc(C#Cc2c(C)ccc3c(Nc4ccc(Cl)cc4)nccc23)c2c(N)ncnc21,6.61% (active)
18,Cc1ccc(S(=O)(=O)Nc2sccc2-c2nc(-c3ccccc3)no2)cc1,93.1% (inactive)
19,CCCCCOC(=O)c1cccc(NC(=O)CN(CC)CC)c1,103% (inactive)
20,COc1cc2oc(-c3cccc(C(=O)Nc4ccc(C#N)cc4)c3)cc(=O)c2c(O)c1OC,48.5% (inactive)

row,SMILES,growth
1,COc1ccc(-n2ncn(CCCCCCn3cnn(-c4ccc(OC)cc4)c3=O)c2=O)cc1,92.7% (inactive)
2,COc1ccc(C2CC(c3ccccc3)=NN2c2nc(C)c(C(C)=O)s2)cc1 (stereo not given),94.7% (inactive)
3,CC(C)(C)CC(C)(C)Nc1c(-c2ccc(-c3ccccc3)cc2)nc2cnccn12,82.3% (inactive)
4,N#Cc1cccc(-c2nc3ccccn3c2NCCN2CCOCC2)c1,90.4% (inactive)
5,C=C1C(=O)O[C@H]2[C@H]1CC/C(COC(=O)/C=C/C(=O)NCc1ccc(Cn3c(=O)sn(-c4ccccc4)c3=O)cc1)=C\CC[C@@]1(C)O[C@@H]21,5.01% (active)
6,CCC(C)NCc1ccccc1 (stereo not given),102% (inactive)
7,CC(C)n1nc(C#Cc2cccc3cc(-c4cccc(C(F)(F)F)c4)ncc23)c2c(N)ncnc21,75.7% (inactive)
8,CCNCCNc1cc(-c2ccc(C#N)cc2)c(C#N)c2nc3ccccc3n12,57.8% (inactive)
9,CC[C@@H](C[C@H](CCO)c1ccccc1)c1cc2ccccc2o1,117% (inactive)
10,CCN(CCO)CC(=O)c1cc(Cl)cc(Cl)c1Cl,98.9% (inactive)
11,C=C1C(=O)O[C@H]2[C@H]1CC/C(Cn1cc(CNCCc3c[nH]c4ccc(Cl)cc34)nn1)=C\CC[C@@]1(C)O[C@@H]21,42.9% (inactive)
12,C=C1c2c(C)nn(-c3ccc(N)cc3)c2N(C)C23CC1C1(C)c4c(C)nn(-c5ccc(N)cc5)c4N(C)C(C)(CC12)C3 (stereo not given),24.8% (inactive)
13,COc1ccc(Nc2ncc(Br)c(NCCCNC(=O)C3CCC3)n2)cc1,41.1% (inactive)
14,CC(C)n1nc(C#Cc2cccc(NC(=O)c3cccc(C(F)(F)F)c3)c2)c2c(N)ncnc21,14.4% (inactive)
15,COC(=O)c1ccc2oc(NC(=O)c3ccc(N4CCOCC4)c([N+](=O)[O-])c3)nc2c1,94.1% (inactive)
16,COc1cc2oc(-c3cccc(C(=O)Nc4ccc(C)cc4)c3)cc(=O)c2c(OC)c1OC,24.5% (inactive)
17,COc1ccc(/C=C(\C#N)n2nnc3cc(F)c(F)cc32)c(OC)c1OC,27.2% (inactive)
18,C=C(CNCCc1ccc(O)cc1)[C@@H]1CC[C@]2(COC3CCCCO3)CC[C@]3(C)[C@H](CC[C@@H]4[C@@]5(C)CCC(NCCO)C(C)(C)[C@@H]5CC[C@]43C)[C@@H]12 (stereo not given in full),-84.3% (active)
19,C[C@@H]1CC[C@@H]2[C@@H]1[C@H](OC(=O)c1ccc3ccccc3c1)[C@]1(C3CCCCC3)C[C@@H](OC(=O)CO)[C@@]2(C)O1,20.5% (inactive)
